The text below walks through data of PubChem BioAssay (Tox21).

Test [1] is described as follows: qHTS assay to identify small molecule antagonists of the glucocorticoid receptor (GR) signaling pathway - cell viability counter screen (AID 720693). Note: nearly all actives have a fitted effect of over 55% in size. Note: potency is the fitted concentration of half-maximal effect. In general terms: In qHTS, concentration-response curves come from the screen itself.
The nature of test [2]: qHTS assay for identifying genotoxic compounds that show differential cytotoxicity against isogenic chicken DT40 cell lines with known DNA damage response pathways - wild type cell line (AID 743012). Note: nearly all actives have a fitted effect of over 60% in size. Note: potency is the fitted concentration of half-maximal effect. In a few lines:
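Using parental DT40 (300 cells/well), compounds delivered in DMSO incubate 40 h at 37 C/5% CO2. CellTiter-Glo reagent then stands 30 min at room temperature, and luminescence gives cell viability.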

A short description of test [3]: qHTS assay for identifying genotoxic compounds that show differential cytotoxicity against isogenic chicken DT40 cell lines with known DNA damage response pathways - Rev3 mutant cell line (AID 743014). Note: nearly all actives have a fitted effect of over 55% in size. Note: potency is the fitted concentration of half-maximal effect.
Test [4] can be described thus: qHTS assay for identifying genotoxic compounds that show differential cytotoxicity against isogenic chicken DT40 cell lines with known DNA damage response pathways - Rad54/Ku70 mutant cell line (AID 743015). Note: nearly all actives have a fitted effect of over 60% in size. Note: potency is the fitted concentration of half-maximal effect.
Test [5] can be described thus: qHTS assay to identify small molecule antagonists of the androgen receptor (AR) signaling pathway - cell viability counter screen (AID 743033; note: nearly all actives have a fitted effect of over 45% in size; note: potency is the fitted concentration of half-maximal effect).
Test [6] in a line: qHTS assay to identify small molecule antagonists of the androgen receptor (AR) signaling pathway using the MDA cell line - cell viability counter screen (AID 743041; note: nearly all actives have a fitted effect of over 45% in size; note: potency is the fitted concentration of half-maximal effect). In short, it runs like this:
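Viability counter screen run alongside the AR antagonist reporter: cells seeded 5 h before compound, R1881 added, 16 h incubation at 37C without CO2, fluorescent CellTiter-Fluor signal quantified.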

Test [7] can be described thus: qHTS assay to identify small molecule antagonists of the thyroid receptor (TR) signaling pathway - cell viability counter screen (AID 743064). Note: nearly all actives have a fitted effect of over 50% in size. Note: potency is the fitted concentration of half-maximal effect. In a few lines:
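GH3.TRE-Luc cells, 4 h pre-plating; cpd + T3 1 nM final; 37 °C 23.5 h; CellTiter-Fluor 30 min; fluorescence read.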

Test [8] in a line: qHTS assay to identify small molecule antagonists of the estrogen receptor alpha (ER-alpha) signaling pathway - cell viability counter screen (AID 743074; calls by dose curve;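 note: HEK293 cells carrying ER-alpha-UAS-bla reporter stimulated with 17beta-estradiol; nearly all actives have a fitted effect of over 45% in size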; note: potency is the fitted concentration of half-maximal effect).
Test [9] can be described thus: qHTS assay to identify small molecule antagonists of the estrogen receptor alpha (ER-alpha) signaling pathway using the BG1 cell line - cell viability counter screen (AID 743081).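 Note: compound given together with 17beta-estradiol as the ER stimulus; nearly all actives have a fitted effect of over 45% in size.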 Note: potency is the fitted concentration of half-maximal effect.
The next test concerns the target Aromatase (Homo sapiens) (UniProt P11511). The experiment in a line: qHTS assay to identify aromatase inhibitors (AID 743083). Note: nearly all actives have a fitted effect of over 55% in size. Note: potency is the fitted concentration of half-maximal effect.
Test [10] is described as follows: qHTS assay to identify aromatase inhibitors - cell viability counter screen (AID 743084).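 Note: cells stimulated with testosterone during compound exposure; nearly all actives have a fitted effect of over 55% in size.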 Note: potency is the fitted concentration of half-maximal effect.
Test [11] deals with thyroid hormone receptor (rat, GH3 cells). The test is described as follows: qHTS assay to identify small molecule agonists of the thyroid receptor (TR) signaling pathway (AID 743066; calls by dose curve).
Test [12] deals with Aryl hydrocarbon receptor (Homo sapiens) (UniProt P35869). The test is described as follows: qHTS assay to identify small molecule that activate the aryl hydrocarbon receptor (AhR) signaling pathway (AID 743085). Note: nearly all actives have a fitted effect of over 15% in size. Note: potency is the fitted concentration of half-maximal effect. In a few lines:
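Luminescence read-out: ONE-Glo reagent, 30 min at room temperature, in HG2L7.5c1 HepG2 reporter cells treated 24 h at 37C. Viability was measured beforehand by CellTiter-Fluor fluorescence after 30 min at 37C.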

Test [13] deals with Estrogen receptor (Homo sapiens) (UniProt P03372). The experiment in a line: qHTS assay to identify small molecule antagonists of the estrogen receptor alpha (ER-alpha) signaling pathway (AID 743069; active = well fitted curve in the direction sought with a large enough effect in the signal ratio in the repeat runs, not every such curve was filed as active; inconclusive = weak or mixed curves, or effect the other way; inactive = no such curve, though single readings can be large or run the other way; the % refers to the signal ratio; note: potency is the fitted concentration of half-maximal effect). In a few lines:
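Estradiol-stimulated ER-alpha-UAS-bla HEK293 cells, 18 hr compound exposure at 37C. LiveBLAzer B/G substrate, 2 hr RT, fluorescence read.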

Test [14] has the same target. The test is described as follows: qHTS assay to identify small molecule agonists of the estrogen receptor alpha (ER-alpha) signaling pathway (AID 743075; calls by dose curve;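 note: HEK293 GripTite cells with ER-alpha and UAS-driven beta-lactamase reporter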).
Test [15] has the same target. The test is described as follows: qHTS assay to identify small molecule agonists of the estrogen receptor alpha (ER-alpha) signaling pathway using the BG1 cell line (AID 743079). Note: nearly all actives have a fitted effect of over 20% in size.

Where “and” joins values, the source holds several entries; their conditions need not be identical. Equal entries are not always repeated. More than one record can exist for a structure, and the calls need not agree. Calls of active or inactive are those of the source. Unless noted, calls come from the whole dose curve; as a rule, active = well fitted curve in the direction sought with a large enough effect in the repeat runs; inconclusive = weak or mixed curves; inactive = no such curve, though single readings can be large; an effect the other way counts as inactive or inconclusive.
% is set by controls: 0 for no effect and ±100 for the full control effect.

Chain of Estrogen receptor (Homo sapiens) (P03372 whole entry, looked up): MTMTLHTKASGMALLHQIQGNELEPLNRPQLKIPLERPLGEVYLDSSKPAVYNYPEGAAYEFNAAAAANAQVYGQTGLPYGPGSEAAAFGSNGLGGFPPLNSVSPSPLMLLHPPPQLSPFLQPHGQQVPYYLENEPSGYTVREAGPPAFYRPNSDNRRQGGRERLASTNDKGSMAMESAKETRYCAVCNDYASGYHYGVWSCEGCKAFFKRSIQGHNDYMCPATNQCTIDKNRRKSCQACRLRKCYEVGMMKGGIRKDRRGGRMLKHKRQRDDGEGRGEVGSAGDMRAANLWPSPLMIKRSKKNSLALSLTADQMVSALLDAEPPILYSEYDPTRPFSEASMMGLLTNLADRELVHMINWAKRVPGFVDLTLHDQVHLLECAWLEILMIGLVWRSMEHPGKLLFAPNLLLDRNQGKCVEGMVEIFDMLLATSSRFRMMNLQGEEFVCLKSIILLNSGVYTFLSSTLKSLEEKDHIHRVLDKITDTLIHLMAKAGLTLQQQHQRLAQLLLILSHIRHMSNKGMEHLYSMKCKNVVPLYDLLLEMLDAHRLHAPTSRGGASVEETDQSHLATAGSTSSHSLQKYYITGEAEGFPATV
Chain of Aromatase (Homo sapiens) (P11511 whole entry, looked up): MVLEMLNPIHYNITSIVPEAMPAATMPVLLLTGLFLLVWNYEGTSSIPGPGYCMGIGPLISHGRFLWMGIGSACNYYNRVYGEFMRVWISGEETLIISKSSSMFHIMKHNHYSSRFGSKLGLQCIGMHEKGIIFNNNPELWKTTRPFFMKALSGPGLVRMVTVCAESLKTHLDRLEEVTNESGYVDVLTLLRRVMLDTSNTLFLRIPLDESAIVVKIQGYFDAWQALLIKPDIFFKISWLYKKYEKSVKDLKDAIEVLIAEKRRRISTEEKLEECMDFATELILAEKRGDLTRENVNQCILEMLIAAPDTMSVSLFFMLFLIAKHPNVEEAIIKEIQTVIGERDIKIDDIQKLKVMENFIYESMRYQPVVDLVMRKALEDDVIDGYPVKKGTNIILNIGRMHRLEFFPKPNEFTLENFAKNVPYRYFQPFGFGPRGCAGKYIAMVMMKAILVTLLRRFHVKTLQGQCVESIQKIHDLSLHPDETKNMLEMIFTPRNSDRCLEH
Chain of Aryl hydrocarbon receptor (Homo sapiens) (P35869 whole entry, looked up): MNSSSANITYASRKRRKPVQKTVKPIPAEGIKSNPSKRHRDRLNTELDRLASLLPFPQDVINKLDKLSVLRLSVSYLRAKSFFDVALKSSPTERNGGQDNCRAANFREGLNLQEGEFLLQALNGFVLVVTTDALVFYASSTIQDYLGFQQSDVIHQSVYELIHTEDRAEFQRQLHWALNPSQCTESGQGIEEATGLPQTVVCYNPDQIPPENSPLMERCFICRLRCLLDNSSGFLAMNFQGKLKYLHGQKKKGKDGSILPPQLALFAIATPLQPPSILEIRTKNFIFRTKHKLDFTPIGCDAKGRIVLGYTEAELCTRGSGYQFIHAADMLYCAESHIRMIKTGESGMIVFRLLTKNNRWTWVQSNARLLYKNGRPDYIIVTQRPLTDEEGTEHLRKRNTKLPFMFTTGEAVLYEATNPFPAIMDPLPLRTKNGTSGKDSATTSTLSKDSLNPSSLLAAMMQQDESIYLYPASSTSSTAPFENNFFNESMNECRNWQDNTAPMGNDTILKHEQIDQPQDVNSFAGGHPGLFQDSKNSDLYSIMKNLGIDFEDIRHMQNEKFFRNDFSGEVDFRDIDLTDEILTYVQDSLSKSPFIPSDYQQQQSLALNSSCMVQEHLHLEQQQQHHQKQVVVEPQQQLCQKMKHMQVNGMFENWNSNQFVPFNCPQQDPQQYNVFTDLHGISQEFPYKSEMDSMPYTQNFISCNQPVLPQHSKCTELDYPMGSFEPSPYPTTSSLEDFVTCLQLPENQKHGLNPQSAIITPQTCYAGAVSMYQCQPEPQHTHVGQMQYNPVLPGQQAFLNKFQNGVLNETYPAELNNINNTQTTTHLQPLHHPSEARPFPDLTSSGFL

For `CCCn1cc[n+](C)c1`, the Potency entry in [1], in test [2], in test [3], in test [4], in [5] and in test [6] was “inactive” in each case. Besides, the Potency result (in [7]; in [8]; in [9]; with Aromatase (Homo sapiens); in test [10]) was “inactive” throughout.

Turning to `CCCC[n+]1cccc(C)c1`, the Potency result in test [1], in [2], in test [3], in test [4], in test [5] and in test [6] was “inactive” each time. The Potency entry (in [7]; in test [11]; in [8]; in [9]; with Aromatase (Homo sapiens); in test [10]) was “inactive” throughout. Also, in test [12], the Potency result is “inactive”.

As to `N#CS`, the Potency result in test [1], in test [2], in test [3], in test [4], in test [5] and in test [6] was “inactive” each time. The Potency result (in test [7]; in test [11]; in test [8]; in test [9]; in the test with Aromatase (Homo sapiens); in [10]) was “inactive” throughout. Moreover, the Potency entry in test [12] was “inactive”.

In the case of `CCCCCC[n+]1ccccc1`, the Potency result (in test [1]; in [7]; in [11]; in test [8]; in [9]; in the test with Aromatase (Homo sapiens)) was “inactive” each time. The Potency result in test [10] and in test [12] was “inactive” each time. In test [5], the Potency is 55.5 µM (active) and 55.3 µM (active) and inactive.

Turning to `Nc1ccc(-c2ccc(N)cc2)cc1`, the Potency result in [1], in test [5], in test [6], in test [7], in [11] and in [13] was “inactive” throughout. Besides, the Potency entry in [8], in test [14], in test [15], in [9] and in test [10] was “inactive” in each case. Further, the Potency was 61.1 µM (active) in test [3]; “inactive and 1.92 µM (active)” in the test with Aromatase (Homo sapiens); 9.58 µM (active) and inactive and 61.1 µM (active) in test [12].

For `CC[N+](CC)(CC)CC`, the Potency entry in [1], in test [2], in test [3], in test [4], in test [5] and in [6] was “inactive” each time. In addition, the Potency result (in test [7]; in test [11]; in [8]; in [9]; with Aromatase (Homo sapiens); in test [10]) was “inactive” in each case. Besides, the Potency entry in [12] was “inactive”.

Turning to `COCC(=O)N(c1c(C)cccc1C)C(C)C(=O)OC` (stereo not given), the Potency entry in test [1], in [4], in [5], in test [6], in test [7] and in test [13] was “inactive” throughout. The Potency result (in [8]; in test [14]; in test [15]; in test [9]; in the test with Aromatase (Homo sapiens); in test [10]) was “inactive” throughout. Besides, in test [12], the Potency entry was “inactive”. The Potency entry in [2] is “inactive and 61 µM (active)”; in test [3], “inactive and 61 µM (active)”.

For `CCCCCCCCCCCCOS(=O)(=O)O`, the Potency entry in test [1], in test [2], in test [3], in [4], in test [5] and in [6] was “inactive” in each case. The Potency result in test [7], in test [11], in test [8], in [9] and in test [10] was “inactive” throughout.

As to `CCCCCCCCCCn1cc[n+](C)c1`, the Potency in test [1] was 49.5 µM (active) and 40 µM (active) and 48.9 µM (active); in test [5], 2.48 µM (active); in [6] it was 872 nM (active) and 559 nM (active) and 193 nM (active); in [10], 24.6 µM (active) and inactive. Besides, in [12], the Potency entry is “inactive”.

On to `O=C(O)CC(O)(CC(=O)O)C(=O)O`, for which the Potency entry in test [1], in test [2], in [3], in test [4], in [5] and in test [6] was “inactive” in each case. Further, the Potency entry (in test [7]; in test [11]; in test [8]; in test [9]; in the test with Aromatase (Homo sapiens); in test [10]) was “inactive” throughout. The Potency entry in test [12] was “inactive”.

In the case of `CCCCCCCCn1cc[n+](C)c1`, the Potency entry in test [1], in [11], in test [9], in test [10] and in test [12] was “inactive” each time. Further, the Potency was 607 nM (active) [middle of 4 runs] in test [4]; 15.4 µM (active) and 11.1 µM (active) in [5]; 2.71 µM (active) and 1.53 µM (active) and 1.55 µM (active) in [6]; 54.4 µM (active) in test [7]; 34.3 µM (active) and 27.5 µM (active) and 55 µM (active) with Aromatase (Homo sapiens).

For the compound `CCCCCCCCCCCCn1cc[n+](C)c1`, in test [7], the Potency was 4.4 µM (active) [middle of 6 runs].

On to `Cc1cc(Cl)ccc1N`, for which the Potency result in [1], in [2], in [3], in test [4], in test [5] and in test [6] was “inactive” throughout. In addition, the Potency result (in [7]; in test [11]; in [8]; in test [9]; with Aromatase (Homo sapiens); in test [10]) was “inactive” throughout. Also, the Potency in test [12] is 31.3 µM (active) and 33.6 µM (active).

Take `CC[n+]1ccccc1`: the Potency result in test [1], in [11] and in test [8] was “inactive” in each case. Also, the Potency entry in test [2] is “inactive and 241 nM (active)”; in test [3], “inactive and 171 nM (active)”; in test [4] it was “inactive and 136 nM (active)”; in [5] it was “inactive and 21.7 µM (active)”; in [7], “inactive and 34.1 µM (active)”; in test [9], “inactive and 30.4 µM (active)”. Besides, the Potency result is “inactive and 54 µM (active)” with Aromatase (Homo sapiens); “inactive and 54 µM (active)” in test [10].

With `CCCCCCCCCCCCCC[P+](CCCCCC)(CCCCCC)CCCCCC`, the Potency was 12.4 µM (active) and 11.1 µM (active) in test [1]; 13.7 µM (active) and 6.91 µM (active) in test [2]; 7.73 µM (active) and 6.16 µM (active) and inactive in test [3]; 6.14 µM (active) and 6.16 µM (active) and inactive in [4]; 982 nM (active) and 3.92 µM (active) and 346 nM (active) in [5]; 6.14 µM (active) and 5.49 µM (active) and 3.06 µM (active) in test [7]. Further, the Potency in [13] is 982 nM [inconclusive] (active) and 985 nM [inconclusive] (active) and 775 nM [inconclusive] (active); in [8] it was 13.9 µM (active) and 11.1 µM (active); in test [9], 19.4 µM (active) and 13.8 µM (active); with Aromatase (Homo sapiens) it was 6.14 µM (active) and 3.89 µM (active) and 1.09 µM (active); in test [10], 24.4 µM (active) and 12.3 µM (active). Also, the Potency entry in [11] and in test [12] was “inactive” each time.

In the case of `CCCCCCn1cc[n+](C)c1`, the Potency entry (in test [1]; in [7]; in [11]; in [9]; in the test with Aromatase (Homo sapiens); in [10]) was “inactive” each time. The Potency result in test [12] was “inactive”. In [6], the Potency is 31.9 µM (active) [middle of 5 runs].

As to `O=S(=O)(O)O`, the Potency result in [1], in test [5], in test [6], in test [7], in test [8] and in test [9] was “inactive” in each case. The Potency result (in the test with Aromatase (Homo sapiens); in test [10]; in test [12]) was “inactive” throughout. Besides, the Potency result in test [2] was “inactive and 27.3 µM (active)”; in test [3] it was “inactive and 61.1 µM (active)”; in test [4], “inactive and 48.6 µM (active)”.
